The nature of test [1]: Primary redox qHTS assay for identification of artifact compounds. (AID 1845223; active = well fitted activation curve with a large enough effect;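 also: 0% = DMSO and 100% = reference compound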). A digest of the protocol: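 Redox-cycling detection via DTT (250 uM final) oxidation coupled to Amplex Red (25 uM)/HRP (250 mU/mL) in HBSS. 15 min preincubation plus 30 min after DTT, room temperature. Ex/Em 525/598 nm; 4-parameter Hill fit against DMSO and 10 uM DA3003.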
A short description of test [2]: qHTS drug screen for cell cycle checkpoint inhibitors in PARPi-resistant BRCA-mutant ovarian cancer cell lines. (AID 1963452). As to conditions: PEO1/OlaR viability, CellTiter-Glo luminescence, 96 h, stronger effect = lower value. In outline: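 PEO1, PEO4 and PEO1/OlaR ovarian cancer cells, 600 per well, exposed 96 h at 37C to a dilution series. Viability read by CellTiter-Glo luminescence, normalized to DMSO and empty wells; activity summarized as Z-AUC.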
In general terms: In qHTS, concentration-response curves come from the screen itself.

Where [3] appears, read: measured here: PEO1 parental Z-AUC.

Several values for one entry are separate records, joined by “and”; a condition that tells them apart may be missing. Equal entries are not always repeated. Results filed as inconclusive are left out. Activity calls are given as the source filed them. Unless noted, calls follow the shape of the full dose curve.

For `Cc1cn(CCN2CCN(c3ccccc3-c3cc(C#N)cc(C(=O)NCCCN4CCCC4)c3)CC2)c2ccccc12`, the Potency result in test [1] is “inactive”. Also, the Z-AUC was -0.259 (inactive) in test [2], -0.4 in test [2] (setting [3]) and -0.379 in test [2] (measured here: PEO4 Z-AUC).

In the case of `CC(=O)N1CCN(CCOc2ccc(C3CCN(C4=Nn5c(nnc5C(F)(F)F)CC4)CC3)cc2)CC1`, in test [1], the Potency entry was “inactive”. For the same molecule, the Z-AUC is -0.519 (inactive) in test [2], -0.781 in test [2] (setting [3]) and -0.776 in test [2] (measured here: PEO4 Z-AUC).

As to `Cc1cc(C(=O)Nc2cc(Oc3ccc4nc(NC(=O)C5CC5)cn4n3)ccc2C)n(C)n1`, in test [1], the Potency result was “inactive”. Besides, the Z-AUC was -0.702 (inactive) in test [2], -1.33 in test [2] (setting [3]) and -1.31 in test [2] (measured here: PEO4 Z-AUC).

Take `Cn1cc(-c2ccc(F)c(C(F)(F)F)c2)nc1C1CCN(c2ncnc3[nH]ncc23)CC1`: the Potency entry in test [1] was “inactive”. Further, the Z-AUC in test [2] is -0.225 (inactive); in test [2] (setting [3]), -0.264; in test [2] (measured here: PEO4 Z-AUC), -0.487.

For the molecule `C[C@H](Nc1ncnc2nc[nH]c12)c1cc2cccc(Cl)c2c(=O)n1-c1ccccc1`, in test [1], the Potency result is “inactive”. Further, the Z-AUC is -0.68 (inactive) and -0.929 (inactive) in test [2]; 0.702 and -0.975 in test [2] (setting [3]); 0.729 and -0.588 in test [2] (measured here: PEO4 Z-AUC).

Take `CC(C)(CNC(=O)c1cccc(-c2noc(C(F)(F)F)n2)c1)c1coc(-c2ccccc2)n1`: the Potency entry in test [1] was “inactive”. Also, the Z-AUC is 0.0442 (inactive) in test [2], 0.732 in test [2] (setting [3]) and 0.975 in test [2] (measured here: PEO4 Z-AUC).

For `C[C@@H](Nc1ncnc2[nH]c(-c3ccc(O)cc3)cc12)c1ccccc1`, the Potency entry in test [1] is “inactive”. Also, the Z-AUC is 0.00552 (inactive) in test [2], 0.314 in test [2] (setting [3]) and 0.296 in test [2] (measured here: PEO4 Z-AUC).

For the molecule `CCn1nc(C2CCN(C(=O)CCO)CC2)nc1-c1cnc(N)c(-c2nnc(C(C)(C)C)o2)n1`, the Potency result in test [1] was “inactive”. Moreover, the values for the Z-AUC in test [2], in test [2] (setting [3]) and in test [2] (measured here: PEO4 Z-AUC) were 0.285 (inactive), 0.385 and 0.568, respectively.

As for `CCn1c(=O)c(-c2ccc(Cl)cc2Cl)cc2cnc(Nc3ccc(N4CCNCC4)c(F)c3)nc21`, the Potency result in test [1] is “inactive”. Also, the values for the Z-AUC in test [2], in test [2] (setting [3]) and in test [2] (measured here: PEO4 Z-AUC) were -0.749 (inactive), -0.47 and -0.502, respectively.

With `COC1CCN(C(=O)c2cc(Cc3n[nH]c(=O)c4ccccc34)ccc2F)CC1`, in test [1], the Potency entry is “inactive”. The Z-AUC in test [2] was 0.585 (inactive); in test [2] (setting [3]), -0.393; in test [2] (measured here: PEO4 Z-AUC), 0.328.

Take `CC(/C=C/C(=O)NO)=C\[C@@H](C)C(=O)c1ccc(N(C)C)cc1`: the Potency entry in test [1] is “inactive”. For the same molecule, the Z-AUC is -0.778 (inactive) in test [2], -0.861 in test [2] (setting [3]) and -1.61 in test [2] (measured here: PEO4 Z-AUC).

Turning to `CCCCNc1ncc(-c2ccc(CN3CCOCC3)cn2)c(NC2CCC(O)CC2)n1` (stereo not drawn), the Potency entry in test [1] is “inactive”. Also, the Z-AUC was -1.2 (inactive) in test [2], -1.14 in test [2] (setting [3]) and -0.666 in test [2] (measured here: PEO4 Z-AUC).

Consider `NCC1CCN(c2nccc(-c3ccc4ccccc4c3)n2)CC1`, for which the Potency entry in test [1] is “inactive”. Moreover, the values for the Z-AUC in test [2], in test [2] (setting [3]) and in test [2] (measured here: PEO4 Z-AUC) were -1.15 (inactive), 0.563 and -0.738, respectively.

With `Fc1ccc2[nH]ccc2c1-c1nc(N2CCOCC2)c2sc(CN3CCN(CC4CC4)CC3)cc2n1`, in test [1], the Potency result is “inactive”. The values for the Z-AUC in test [2], in test [2] (setting [3]) and in test [2] (measured here: PEO4 Z-AUC) were -0.813 (inactive), -0.565 and -0.474, respectively.

For `CC(C)(C)Sc1c(CC(C)(C)C(=O)O)n(Cc2ccc(Cl)cc2)c2ccc(OCc3ccc4ccccc4n3)cc12`, in test [1], the Potency result is “inactive”. Besides, the Z-AUC was 1.37 (inactive) in test [2], 0.865 in test [2] (setting [3]) and 0.962 in test [2] (measured here: PEO4 Z-AUC).

Regarding `NC(=O)c1ccccc1Nc1ccnc(Nc2cccc(O)c2)n1`, the Potency result in test [1] was “inactive”. Further, the Z-AUC in test [2] was -1.9 (inactive); in test [2] (setting [3]), -1.44; in test [2] (measured here: PEO4 Z-AUC) it was -1.66.

Turning to `CCNC1(C(N)=O)CCN(c2ncnc3c2nc(-c2ccccc2Cl)n3-c2ccc(Cl)cc2)CC1`, the Potency result in test [1] was “inactive”. The Z-AUC in test [2] was 0.84 (inactive); in test [2] (setting [3]) it was 0.367; in test [2] (measured here: PEO4 Z-AUC) it was 0.247.

With `Cn1ncc(Cl)c1-c1cc(C(=O)N[C@H](CN)Cc2ccc(F)c(F)c2)sc1Cl`, the Potency result in test [1] is “inactive”. Also, the Z-AUC was 0.188 (inactive) in test [2], 0.381 in test [2] (setting [3]) and -0.0194 in test [2] (measured here: PEO4 Z-AUC).

Regarding `CCN(c1cc(-c2ccc(CN3CCOCC3)cc2)cc(C(=O)NCc2c(C)cc(C)[nH]c2=O)c1C)C1CCOCC1`, the Potency entry in test [1] is “inactive”. Besides, the Z-AUC is 0.506 (inactive) in test [2], 0.489 in test [2] (setting [3]) and 0.0284 in test [2] (measured here: PEO4 Z-AUC).

Consider `CCC(CC)C(c1ccc(Nc2nc3ccccc3s2)cc1)n1cncn1` (stereo not drawn), for which, in test [1], the Potency entry is “inactive”. Further, the Z-AUC in test [2] was 0.298 (inactive); in test [2] (setting [3]), 0.98; in test [2] (measured here: PEO4 Z-AUC), 0.959.

For `c1cc(-c2cnn3cc(-c4ccc(N5CCNCC5)cc4)cnc23)c2cccnc2c1`, in test [1], the Potency entry was “inactive”. Besides, the results for the Z-AUC in test [2], in test [2] (setting [3]) and in test [2] (measured here: PEO4 Z-AUC) were -1.26 (inactive), -1.26 and -1.83, respectively.

On to `Cc1cc(-c2cc(OC(=O)c3ccccc3)ccc2Cl)cc2nnc(Nc3ccc(OCCN4CCCC4)cc3)nc12`, for which, in test [1], the Potency result is “inactive”. Besides, the figures for the Z-AUC in test [2], in test [2] (setting [3]) and in test [2] (measured here: PEO4 Z-AUC) were -0.528 (inactive), 0.132 and -1.13, respectively.

The record behind these values is PubChem BioAssay (NCATS).
